The list is not random: actives were taken first. Their share in the collection is about 5.7%.
hcDAF12 agonist: H. contortus DAF-12 nuclear receptor activators, primary screen, cell-based, luminescence, HEK293, lit1-tk-luc reporter; HEK293 hcDAF-12 lit1-tk-luc reporter; 0% DMSO, 100% Δ7-dafachronic acid; activation, % at 6.8 µM; actives 1.4% (n = 370,000); AID 652067, 2013;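 active = activation above the mean of all tested compounds plus 3 SD, cut at about 5.5% in these data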;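 note: 100% = response to 3 µM Δ7-dafachronic acid high control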
DAX1 inh-1: DAX1 (NR0B1) inhibitors, primary screen, cell-based, HEK293, Gal4-DAX1, luciferase luminescence. inhibition, % at 6.75 µM. actives 0.99% (n = 340,000). AID 504766, 2011. HEK293 Gal4-DAX1 luciferase reporter. Nuclear receptor subfamily 0 group B member 1 (Homo sapiens), P51843;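 active = inhibition above the mean over all tested compounds plus 3 SD, cut at about 4.2% in these data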;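 note: 0% = DAX1-transfected cells with DMSO and 100% = empty-vector control cells with DMSO; inhibition shows as a rise in luminescence from relieved DAX1 repression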
AHR act: AHR activators, primary screen, cell-based, luminescence, luciferase reporter, human. AHR-responsive luciferase reporter cells. activation, % at 5 µM. actives 2.5% (n = 320,000); in the data active = activation above about 47%;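 note: 0% = vehicle wells and 100% = reference agonist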
hgDAF-12 ag: H. glycines DAF-12 receptor agonists, primary screen, cell-based, luminescence, HEK293, GAL4 fusion, UAS-luciferase. Nuclear hormone receptor DAF-12 (Heterodera glycines), GAL4 fusion. HEK293 GAL4-hgDAF12 UAS-luciferase reporter, agonist luminescence; normalized to butyrate control. activation, % at 6.8 µM. actives 1.8% (n = 370,000). AID 687014, 2013;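 active = activation above a cutoff set at the mean of all screened compounds plus 3 SD, cut at about 10% in these data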;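 note: 0% = DMSO wells and 100% = sodium butyrate wells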
DAX1 inh-2: DAX1 (NR0B1) inhibitors on StAR promoter, primary screen, cell-based, luminescence, SF-1 (NR5A1), full-length DAX-1; inhibition, % at 6.8 µM; actives 1.1% (n = 370,000); HEK293T StAR-luciferase reporter, SF-1/DAX-1 repression relief;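 active = inhibition above the mean over all tested compounds plus 3 SD, cut at about 3.6% in these data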;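 note: 0% = DAX-1 cells with DMSO and 100% = cells lacking DAX-1 with DMSO; higher inhibition means more luminescence from relief of DAX-1 repression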
ssDAF-12 act: S. stercoralis DAF-12 nuclear receptor activators, primary screen, cell-based, luminescence, HEK293, GRIP1 co-expression, lit1-tk-luc | actives 1% (n = 370,000) | activation, % at 6.8 µM | AID 652126, 2013 | Nuclear hormone receptor DAF-12 (Strongyloides stercoralis) | HEK293 ssDAF-12/GRIP1 lit1-tk-luc reporter; % of 3 µM dafachronic acid response;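 active = activation above the mean over all tested compounds plus 3 SD, cut at about 0.9% in these data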;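 note: 0% = DMSO-only wells and 100% = 3 µM delta7-dafachronic acid wells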
The depositor's hits bear a star; x = not tested or not shown.

SMILES	hcDAF12 agonist	DAX1 inh-1	AHR act	hgDAF-12 ag	DAX1 inh-2	ssDAF-12 act
COc1ccccc1Nc1ccc(C(=O)NC2CCCCC2)cn1	0	0	-1	1	0	-2
Cc1ncc(CO)c(/C=N/NC(=S)Nc2cccc(Cl)c2)c1O	x	-1	54*	x	x	x
CC(=O)OCC1OC(OC2C[C@]3(C)C(CC(O)C4C([C@](C)(CCC=C(C)C)OC5OC(CO)C(O)C(O)C5O)CC[C@]43C)[C@@]3(C)CCC(O)C(C)(C)C23)C(O[C@@H]2OC(C)C(O)C(O)C2O)C(O)C1O (some centres undefined)	x	-2	1	x	x	x
COc1ccc(-n2cnnc2SC(C)C(=O)Nc2cccc([N+](=O)[O-])c2)cc1 (centres undefined)	0	0	0	1	1	-2
CCC(C)[C@H](NS(=O)(=O)c1ccc(C)cc1)C(=O)N1CCC(C(=O)N[C@@H](Cc2ccccc2)C(=O)O)CC1 (some centres undefined)	-2	0	3	-1	1	-1
Cc1ccc(Nc2nc(-c3sc(NC(=O)c4ccco4)nc3C)cs2)cc1	2	0	58*	2	0	1
OCCNc1nc(Nc2ccc(O)cc2)nc2ccccc12	0	5.8*	2	1	1	-1
O=C(CCc1ccc(S(=O)(=O)NC2CCCCC2)cc1)NCc1cccnc1	-2	3	-1	-1	0	-1
Cc1ccc(NC(=O)N(Cc2cccs2)Cc2cc3cc4c(cc3[nH]c2=O)OCO4)cc1	3	x	19	0	0	-1
COC(=O)[C@]12C[C@H](CC(=O)N3CCN(C(=O)C4CC4)CC3)C(=O)N(Cc3ccco3)C1=C[C@H](C1CCCC1)O[C@@H]2C	1	x	x	1	0	0
Nc1nnn(-c2ccccc2)c1-c1ccccc1	2	4.6*	-1	-1	0	-2
C/C(=N\N(Cc1ccccc1)c1ccccc1)c1cccnc1	2	1	10	0	1	-2
CC(=O)OCC(=O)c1c[nH]c2ccccc12	5	2	11	2	0	1.1*
CCN(CC)C(=O)N1CCC(NC(=O)c2ccccc2)CC1	-2	4.7*	0	3	0	-1
COc1cc(-c2nc(-c3ccc4c(c3)-c3ccccc3S4(=O)=O)c(-c3ccccc3)[nH]2)cc(OC)c1O	-2	-2	8	-4	-2	-1
O=C(COC(=O)c1ccc(O)cc1)Nc1ccccc1[N+](=O)[O-]	0	-1	8	1	-1	-1
CC(C#N)(NC(=O)CN1CCN(S(=O)(=O)c2cccc(F)c2)CC1)C1CC1 (centres undefined)	0	1	x	-4	1	-1
CC(Sc1nnc(C2CC2)n1-c1ccccc1)C(=O)N1CCCC1 (centres undefined)	0	1	x	13*	0	-1

Source: PubChem BioAssay
